# According to the supplement of paper PMC8728848:
# Only a selection was taken, and the strongest signals are over-represented in it overall.
# B1: PX9961M-bvu-482-23-482 (Bacteroides vulgatus) (protein)
# chain: WLDLAPSTQVDTETSINVLSDIEFTLNGIYSTMQSSDAYSGRLVYYGDVTGDDMQAVSSTKRTGNYYRFNFTKDNGPSSHWSYLYSIIQNCNLILMNVDKLSIDEDETEYKNDLKGQALAIRGMALFDLTRIFGYPYLKDNGASLGVPIVKELSTIDSKPARNTVAECYTEIISDLKNSTELLSGDFNKGKVNRWAAMTLLSRVYLYKGEYNEALTMAENAIKGAEKEGYALWTNEEYPTAWGNDASASNPGEILFEIVNLTTDSPGKESMGYLNSYNGYDDMCITCSFYQLLKKDPKDVRLKILSFDKKYYAYVNKYQPQQGENITDANIPLIRLSEAYLNAAEAAVQTGDNAKAVKYLNSIVQRANPENSVEGKTLTLENVLDERRKELVAEGHRMYDVIRNGMTVKRIDVKDSDINKTKHNTAYMEYDWNFHKILLPIPKKEMDANPNMKQNPGYVD
# Columns and labels:
# Assay in all cases: glycan array binding signal (z-score within array); higher = stronger binding
# Settings in all cases: glycan notation: IUPAC condensed, linker removed
# [1] = target: Fuc(a1-2)Gal(b1-3)GlcNAc(b1-2)Man(a1-3)[Fuc(a1-2)Gal(b1-3)GlcNAc(b1-2)Man(a1-6)]Man(b1-4)GlcNAc(b1-4)GlcNAc
# Outline: (§1)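 Negative Z-scores can be read as non-binding. The Z-score is calculated within each array and then averaged across arrays of one protein sequence at different concentrations or buffers and across linkers. Arrays, 3228 in all, were curated from the Consortium for Functional Glycomics database and kept only where the protein sequence was available.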
# [2] = target: Fuc(a1-2)Gal(b1-3)GlcNAc(b1-3)GalNAc
# Outline: as §1
# [3] = target: Fuc(a1-2)Gal(b1-3)[Fuc(a1-4)]GlcNAc
# Outline: as §1
# [4] = target: Fuc(a1-2)Gal(b1-3)[Fuc(a1-4)]GlcNAc(b1-3)[Gal(b1-4)GlcNAc(b1-6)]Gal(b1-4)Glc
# Outline: as §1
# [5] = target: Fuc(a1-2)Gal(b1-4)GlcNAc(b1-2)[Fuc(a1-2)Gal(b1-4)GlcNAc(b1-4)]Man(a1-3)[Fuc(a1-2)Gal(b1-4)GlcNAc(b1-2)Man(a1-6)]Man(b1-4)GlcNAc(b1-4)GlcNAc
# Outline: as §1
# [6] = target: Fuc(a1-2)Gal(b1-4)GlcNAc(b1-3)Gal(b1-4)GlcNAc
# Outline: as §1
# [7] = target: Fuc(a1-2)Gal6S(b1-4)Glc6S
# Outline: as §1
# [8] = target: Fuc(a1-2)[Gal(a1-3)]Gal(b1-3)GlcNAc
# Outline: as §1
# [9] = target: Fuc(a1-2)[Gal(a1-3)]Gal(b1-4)GlcNAc
# Outline: as §1
# [10] = target: Fuc(a1-2)[Gal(a1-3)]Gal(b1-4)GlcNAc(b1-2)Man(a1-3)[Fuc(a1-2)[Gal(a1-3)]Gal(b1-4)GlcNAc(b1-2)Man(a1-6)]Man(b1-4)GlcNAc(b1-4)GlcNAc
# Outline: as §1
# [11] = target: Fuc(a1-2)[GalNAc(a1-4)]Gal(b1-4)GlcNAc
# Outline: as §1
# [12] = target: Fuc(a1-3)[Gal(b1-4)]GlcNAc(b1-2)Man(a1-3)[Fuc(a1-3)[Gal(b1-4)]GlcNAc(b1-2)Man(a1-6)]Man(b1-4)GlcNAc(b1-4)[Fuc(a1-6)]GlcNAc
# Outline: as §1
# [13] = target: Fuc(a1-3)[Gal3S(b1-4)]GlcNAc6S
# Outline: as §1
# [14] = target: Gal(a1-3)[Gal(a1-4)]Gal(b1-4)GlcNAc
# Outline: as §1
# [15] = target: Gal(a1-4)Gal(b1-3)GlcNAc(b1-2)Man(a1-3)[Gal(a1-4)Gal(b1-3)GlcNAc(b1-2)Man(a1-6)]Man(b1-4)GlcNAc(b1-4)GlcNAc
# Outline: as §1
# [16] = target: Gal(b1-3)GlcNAc(b1-2)Man(a1-3)[GlcNAc(b1-4)][Gal(b1-3)GlcNAc(b1-2)Man(a1-6)]Man(b1-4)GlcNAc(b1-4)GlcNAc
# Outline: as §1
# [17] = target: Gal(b1-4)GalNAc(b1-3)[Fuc(a1-2)]Gal(b1-4)GlcNAc
# Outline: as §1
# [18] = target: Gal(b1-4)GlcNAc(a1-6)Gal(b1-4)GlcNAc
# Outline: as §1
# [19] = target: Gal(b1-4)GlcNAc(b1-2)Man(a1-3)Man(b1-4)GlcNAc(b1-4)GlcNAc
# Outline: as §1
# [20] = target: Gal(b1-4)GlcNAc(b1-2)Man(a1-3)[Gal(b1-4)GlcNAc(b1-2)Man(a1-6)][GlcNAc(b1-4)]Man(b1-4)GlcNAc(b1-4)[Fuc(a1-6)]GlcNAc
# Outline: as §1
# [21] = target: Gal(b1-4)GlcNAc(b1-2)[Gal(b1-4)GlcNAc(b1-6)]Man(a1-6)[GlcNAc(b1-4)][Gal(b1-4)GlcNAc(b1-2)Man(a1-3)]Man(b1-4)GlcNAc(b1-4)GlcNAc
# Outline: as §1
# [22] = target: Gal(b1-4)GlcNAc(b1-2)[Gal(b1-4)GlcNAc(b1-6)]Man(a1-6)[GlcNAc(b1-4)][Gal(b1-4)GlcNAc(b1-2)[Gal(b1-4)GlcNAc(b1-4)]Man(a1-3)]Man(b1-4)GlcNAc(b1-4)[Fuc(a1-6)]GlcNAc
# Outline: as §1
# [23] = target: Gal(b1-4)GlcNAc(b1-3)Gal(b1-3)GalNAc
# Outline: as §1
# [24] = target: Gal(b1-4)GlcNAc(b1-3)Gal(b1-4)GlcNAc(b1-3)Gal(b1-4)GlcNAc
# Outline: as §1
# [25] = target: Gal(b1-4)GlcNAc(b1-3)Gal(b1-4)GlcNAc(b1-3)Gal(b1-4)GlcNAc(b1-2)Man(a1-3)[Gal(b1-4)GlcNAc(b1-3)Gal(b1-4)GlcNAc(b1-3)Gal(b1-4)GlcNAc(b1-2)Man(a1-6)]Man(b1-4)GlcNAc(b1-4)GlcNAc
# Outline: as §1
# [26] = target: Gal(b1-4)GlcNAc(b1-3)Gal(b1-4)GlcNAc(b1-3)Gal(b1-4)GlcNAc(b1-3)Gal(b1-4)GlcNAc(b1-2)Man(a1-3)[Gal(b1-4)GlcNAc(b1-3)Gal(b1-4)GlcNAc(b1-3)Gal(b1-4)GlcNAc(b1-3)Gal(b1-4)GlcNAc(b1-2)Man(a1-6)]Man(b1-4)GlcNAc(b1-4)[Fuc(a1-6)]GlcNAc
# Outline: as §1
# [27] = target: Gal(b1-4)GlcNAc(b1-3)Gal(b1-4)[Fuc(a1-3)]GlcNAc(b1-3)Gal(b1-4)[Fuc(a1-3)]GlcNAc
# Outline: as §1
binder,measurement,setting,value
B1,glycan array binding signal (z-score),[1],0.321
same,glycan array binding signal (z-score),[2],-1.09
same,glycan array binding signal (z-score),[3],-0.893
same,glycan array binding signal (z-score),[4],0.057
same,glycan array binding signal (z-score),[5],1.74
same,glycan array binding signal (z-score),[6],-1.33
same,glycan array binding signal (z-score),[7],0.138
same,glycan array binding signal (z-score),[8],-0.45
same,glycan array binding signal (z-score),[9],-0.597
same,glycan array binding signal (z-score),[10],1.68
same,glycan array binding signal (z-score),[11],-0.779
same,glycan array binding signal (z-score),[12],1.97
same,glycan array binding signal (z-score),[13],-0.788
same,glycan array binding signal (z-score),[14],4.04
same,glycan array binding signal (z-score),[15],1.92
same,glycan array binding signal (z-score),[16],-0.064
same,glycan array binding signal (z-score),[17],-0.62
same,glycan array binding signal (z-score),[18],1.66
same,glycan array binding signal (z-score),[19],0.327
same,glycan array binding signal (z-score),[20],0.416
same,glycan array binding signal (z-score),[21],-0.402
same,glycan array binding signal (z-score),[22],-0.596
same,glycan array binding signal (z-score),[23],-1.18
same,glycan array binding signal (z-score),[24],-0.219
same,glycan array binding signal (z-score),[25],1.88
same,glycan array binding signal (z-score),[26],0.966
same,glycan array binding signal (z-score),[27],-0.719
